Several values for one entry are separate records, joined by “and”; a condition that tells them apart may be missing. Equal values may be shown once. Among all 190,000 compounds or so, about 6,900 (3.6%) were called active. Cut-off read from the data, not from the text of the source: active = inhibition above about 50%; inactive = the rest. Shown is part of a subset that was picked to be rich in actives.
Each compound was assayed against Huntingtin (Homo sapiens) (UniProt P42858) (assay: mutant huntingtin-calmodulin interaction inhibitors – biochemical, AlphaScreen, primary screen (AID 1671202;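 for inhibition: 0% = both proteins with DMSO and 100% = one protein alone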)). Details: AlphaScreen His-mHTT/GST-CaM binding, luminescence; at 15 µM, hits give high values.
Sequence of Huntingtin (Homo sapiens) (P42858 whole entry, looked up, stated change not applied): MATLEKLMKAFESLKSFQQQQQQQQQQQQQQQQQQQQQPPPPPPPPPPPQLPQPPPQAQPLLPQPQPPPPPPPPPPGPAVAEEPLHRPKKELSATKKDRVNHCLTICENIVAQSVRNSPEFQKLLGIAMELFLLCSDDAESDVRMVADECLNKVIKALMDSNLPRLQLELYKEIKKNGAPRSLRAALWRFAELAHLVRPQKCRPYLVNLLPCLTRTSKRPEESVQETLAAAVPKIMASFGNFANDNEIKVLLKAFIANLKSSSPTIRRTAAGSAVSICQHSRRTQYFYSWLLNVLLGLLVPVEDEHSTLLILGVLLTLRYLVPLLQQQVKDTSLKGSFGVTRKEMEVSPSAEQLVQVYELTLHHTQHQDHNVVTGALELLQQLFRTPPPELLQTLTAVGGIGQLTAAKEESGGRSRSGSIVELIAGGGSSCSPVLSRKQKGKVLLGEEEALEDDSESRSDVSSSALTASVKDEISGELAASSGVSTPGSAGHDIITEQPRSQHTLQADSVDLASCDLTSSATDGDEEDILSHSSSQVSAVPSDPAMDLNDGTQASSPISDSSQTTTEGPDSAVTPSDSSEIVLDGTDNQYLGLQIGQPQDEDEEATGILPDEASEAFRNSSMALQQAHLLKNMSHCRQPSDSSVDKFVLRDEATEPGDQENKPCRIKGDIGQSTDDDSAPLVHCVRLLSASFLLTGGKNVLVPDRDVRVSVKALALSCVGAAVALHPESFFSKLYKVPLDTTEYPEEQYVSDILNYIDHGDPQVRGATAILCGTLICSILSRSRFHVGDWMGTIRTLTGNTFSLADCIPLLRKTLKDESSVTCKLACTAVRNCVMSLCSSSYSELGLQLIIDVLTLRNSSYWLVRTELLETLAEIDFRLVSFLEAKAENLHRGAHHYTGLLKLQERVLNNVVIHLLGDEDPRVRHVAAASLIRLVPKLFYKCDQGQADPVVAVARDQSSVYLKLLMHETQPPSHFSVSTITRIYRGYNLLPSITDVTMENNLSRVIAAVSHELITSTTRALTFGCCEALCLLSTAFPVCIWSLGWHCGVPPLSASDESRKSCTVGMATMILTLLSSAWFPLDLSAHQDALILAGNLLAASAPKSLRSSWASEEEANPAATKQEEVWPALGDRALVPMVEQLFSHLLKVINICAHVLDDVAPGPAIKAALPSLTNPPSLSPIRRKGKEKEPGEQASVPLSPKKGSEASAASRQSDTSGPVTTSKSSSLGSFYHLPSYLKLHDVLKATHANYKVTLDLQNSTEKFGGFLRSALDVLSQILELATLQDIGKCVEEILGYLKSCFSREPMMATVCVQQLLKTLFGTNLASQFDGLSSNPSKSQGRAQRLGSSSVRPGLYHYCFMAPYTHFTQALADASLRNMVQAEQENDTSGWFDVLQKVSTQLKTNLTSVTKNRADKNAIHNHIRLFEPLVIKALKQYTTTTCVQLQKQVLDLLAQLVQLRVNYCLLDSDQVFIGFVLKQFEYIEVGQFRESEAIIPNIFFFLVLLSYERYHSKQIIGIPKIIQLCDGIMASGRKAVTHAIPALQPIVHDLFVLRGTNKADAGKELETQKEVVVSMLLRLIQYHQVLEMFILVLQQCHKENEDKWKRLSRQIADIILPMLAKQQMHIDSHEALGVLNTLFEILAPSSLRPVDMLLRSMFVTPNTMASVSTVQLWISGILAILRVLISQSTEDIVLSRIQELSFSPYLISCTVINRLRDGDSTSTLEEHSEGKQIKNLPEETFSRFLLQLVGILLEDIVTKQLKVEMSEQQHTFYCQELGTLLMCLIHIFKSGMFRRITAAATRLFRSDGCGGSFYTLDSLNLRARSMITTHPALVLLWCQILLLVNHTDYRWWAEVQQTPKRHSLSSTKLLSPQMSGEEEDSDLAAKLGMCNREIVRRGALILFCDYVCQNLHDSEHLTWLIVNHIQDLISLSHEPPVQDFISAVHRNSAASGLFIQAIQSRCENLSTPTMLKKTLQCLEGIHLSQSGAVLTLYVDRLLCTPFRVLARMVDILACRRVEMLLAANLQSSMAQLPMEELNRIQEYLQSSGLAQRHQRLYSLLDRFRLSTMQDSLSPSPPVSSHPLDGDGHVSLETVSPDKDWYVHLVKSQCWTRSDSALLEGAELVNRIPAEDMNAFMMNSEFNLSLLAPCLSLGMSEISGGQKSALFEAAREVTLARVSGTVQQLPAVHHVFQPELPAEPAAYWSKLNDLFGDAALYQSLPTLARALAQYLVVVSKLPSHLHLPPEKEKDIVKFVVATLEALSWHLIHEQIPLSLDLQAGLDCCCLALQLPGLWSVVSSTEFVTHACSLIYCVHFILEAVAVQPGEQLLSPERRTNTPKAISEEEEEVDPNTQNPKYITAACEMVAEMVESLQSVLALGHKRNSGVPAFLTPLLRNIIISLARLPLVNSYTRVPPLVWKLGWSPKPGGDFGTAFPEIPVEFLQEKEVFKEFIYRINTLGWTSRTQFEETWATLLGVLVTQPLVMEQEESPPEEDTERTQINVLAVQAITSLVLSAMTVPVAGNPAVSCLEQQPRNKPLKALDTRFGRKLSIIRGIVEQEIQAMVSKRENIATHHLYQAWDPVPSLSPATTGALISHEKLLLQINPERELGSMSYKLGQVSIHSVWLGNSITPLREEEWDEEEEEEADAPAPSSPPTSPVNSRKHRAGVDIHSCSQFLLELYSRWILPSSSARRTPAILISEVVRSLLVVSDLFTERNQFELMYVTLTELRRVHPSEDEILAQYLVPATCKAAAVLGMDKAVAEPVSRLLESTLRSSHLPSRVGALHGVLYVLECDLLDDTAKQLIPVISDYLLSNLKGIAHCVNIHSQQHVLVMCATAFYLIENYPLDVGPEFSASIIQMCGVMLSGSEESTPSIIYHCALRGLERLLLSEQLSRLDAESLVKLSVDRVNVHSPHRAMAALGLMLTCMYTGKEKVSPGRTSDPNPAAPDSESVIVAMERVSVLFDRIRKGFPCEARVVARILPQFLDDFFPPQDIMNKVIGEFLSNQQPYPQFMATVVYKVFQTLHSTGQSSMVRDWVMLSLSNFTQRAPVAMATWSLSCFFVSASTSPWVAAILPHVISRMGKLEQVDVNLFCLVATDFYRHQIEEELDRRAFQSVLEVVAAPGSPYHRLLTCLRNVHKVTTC

Row | Structure (SMILES) | inhibition
1 | COCCN=C1Nc2ccccc2NC12CCCN(C(=O)CSc1ccccc1)C2 (stereo not given) | 76.2% (active)
2 | CCCc1cc(C2CCCN2Cc2cn[nH]c2-c2cccc(OC)c2)no1 (stereo not given) | -7.21% (inactive)
3 | O=C(O)c1ccccc1-c1ccccc1C(=O)Nc1cccc2cccnc12 | 8.7% (inactive)
4 | Cc1ccc(CNC(=O)c2ccnc(N3CCNC(c4ccccc4)C3)c2)cc1 (stereo not given) | 35.5% (inactive)
5 | Cc1ccc(CCNC(=O)c2cc3n(n2)CCCN(Cc2ccc(Cl)cc2)C3=O)cc1 | 27.7% (inactive)
6 | COc1cccc(-c2nc(C3CCN(S(=O)(=O)c4cccc(Cl)c4C)CC3)no2)c1 | -1.63% (inactive)
7 | Cc1cccc(NS(=O)(=O)c2ccc3[nH]c4c(c3c2)CCCC4)c1 | 98.9% (active)
8 | CN(C)c1ccc(CNCC23CC4CC(C2)CC(c2ccccc2)(C4)C3)cc1 | 100% (active)
9 | COc1cc(C=C(C#N)c2nc(-c3ccc4c(c3)OCO4)cs2)cc(OC)c1OC(C)=O | -4.5% (inactive)
10 | c1ccc(CN=C2Nc3ccccc3NC23CCCNC3)cc1 (stereo not given) | 25.7% (inactive)
11 | Cc1cc(O)c(CN2CCCCC2)c2c1C(=O)C(=Cc1ccncc1)O2 | 10% (inactive)
12 | Cn1c(C2CCN(C(=O)Cc3ccccc3)C2)nc2ccncc21 (stereo not given) | -1.65% (inactive)
13 | Cc1ccc(NC(=O)C2CC(=O)N(CCc3c[nH]c4ccc(Cl)cc34)C2)c(C)c1 (stereo not given) | 65% (active)
14 | O=C(c1ccc(-c2ccsc2)nc1)N1CCOCC1 | -3.2% (inactive)
15 | CCC(=O)NCc1csc(C2CCCN(C(=O)C(C)(C)C)C2)n1 (stereo not given) | 1.52% (inactive)
16 | CC(C)CNC(=O)C1CCN(c2nc3ccc(-c4ccncc4)nc3s2)CC1 | 4.07% (inactive)
17 | Cc1cccc(N2CCN(C(=O)CCC3CCCN(C(=O)Nc4ccccc4)C3)CC2)c1C (stereo not given) | 47% (inactive)
18 | COc1ccc(-c2cc3nc4c(c(=O)n3[nH]2)CN(C(=O)c2ccccc2Cl)CC4)cc1 | 62.5% (active)
19 | O=[N+]([O-])c1c(Cl)cc(Cl)c2nsnc12 | 88% (active)
20 | CCc1ccccc1NC(=O)c1cc2n(n1)CCCN(Cc1ccc(F)cc1)C2=O | -3.32% (inactive)
21 | O=[N+]([O-])c1ccccc1/C=C/CN1CCN(C/C=C/c2ccccc2)CC1 | 75.3% (active)
22 | CC1(C)c2ccccc2N2CC(=O)NC21/C=C/c1cccc(Br)c1 (stereo not given) | 100% (active)
23 | O=C1CCC[C@@H]2C[C@@]3(C[C@@H]4CCN1[C@H]24)Nc1ccccc1NC3=NCc1ccccc1 | 11.5% (inactive)
24 | O=C(NCc1cccc(F)c1)c1cc2n(n1)CCCN(Cc1ccc(Cl)cc1)C2=O | 16.8% (inactive)
25 | Clc1ccc(-c2csc(Nc3ncccn3)n2)cc1 | -1% (inactive)
26 | O=C(NCc1ccco1)C1CN(S(=O)(=O)c2cccs2)CC12CCCCC2 (stereo not given) | 2.15% (inactive)
27 | CCOc1ccc(-n2nc(C(=O)Nc3ccc(F)cc3)c3ccccc3c2=O)cc1 | -5% (inactive)

Row | Structure (SMILES) | inhibition
28 | Cc1cc2c(cc1C)NC1(C[C@H]3CCC(=O)N4CC[C@@H](C1)[C@@H]34)C(=NC(C)(C)CC(C)(C)C)N2 (stereo not given in full) | 96.4% (active)
29 | CSc1ccc(N2CC(c3nnc(NC(=O)Cc4ccccc4C)o3)CC2=O)cc1 (stereo not given) | 68.1% (active)
30 | COc1ccc(S(=O)(=O)N=C2C=C(Br)C(=O)c3ccccc32)cc1 | 31% (inactive)
31 | CCCC(=O)N1CCC2(C1)C(=O)Nc1ccccc12 (stereo not given) | 0.5% (inactive)
32 | O=C1NC(=O)/C(=C\c2ccc(OCc3ccc([N+](=O)[O-])cc3)c(Br)c2)N1 | 10% (inactive)
33 | COc1ccc(C2=NN3C(C2)c2cc(OC)ccc2OC3(C)C)cc1 (stereo not given) | 64% (active)
34 | Oc1ccc2c(c1)OCC1c3cc4c(cc3OC21)OCO4 (stereo not given) | 65.8% (active)
35 | CN(C)C(=O)c1cc2c(s1)CCC(C(=O)Nc1ccc(F)cc1F)C2 (stereo not given) | 3.95% (inactive)
36 | CC1CCC2(CC1)NC(=O)N(CC(=O)NCc1ccco1)C2=O (stereo not given) | 1.16% (inactive)
37 | COc1ccc(N2CCN(CC(O)COC3CC4CCC3(C)C4(C)C)CC2)cc1 (stereo not given) | 64.3% (active)
38 | COCCc1noc(COC2CCCN(C(=O)c3ccccn3)C2)n1 (stereo not given) | -8.61% (inactive)
39 | Cc1cccc(CNC(=O)CN2C(=O)C3CCCN3C(=O)c3cccc(C)c32)c1 (stereo not given) | -6.69% (inactive)
40 | COc1ccc([N+](=O)[O-])cc1-n1c(C)ccc1C | 51.9% (active)
41 | COc1ccc(N2CCN(C(=O)CSCc3ccccc3)CC2)cc1 | 20.7% (inactive)
42 | O=C(Nc1ccc(Cl)cc1)c1ccc2nc3ccccc3nc2c1 | 13.5% (inactive)
43 | C=CCOc1ccc(/C=C2/C(=O)ON=C2C)cc1OCC | 89% (active)
44 | Cc1ccccc1-n1ccn(CC(=O)NCc2ccco2)c(=O)c1=O | 1% (inactive)
45 | Cc1ccc(CNC(=O)C2CC(=O)N(C3CCCCCCC3)C2)cc1 (stereo not given) | 8.83% (inactive)
46 | c1ccc(-c2n[nH]c(C3CCN(Cc4cccnc4)CC3)n2)cc1 | 9.4% (inactive)
47 | CC1=NN2C(C1)c1ccccc1OC2c1ccc(Cl)cc1 (stereo not given) | -1% (inactive)
48 | N#Cc1ccc(C(=O)N2CCCC2c2nc(-c3cccc(C(F)(F)F)c3)no2)cc1 (stereo not given) | 2.8% (inactive)
49 | CC(=O)Nc1c(C)ccc(S(=O)(=O)N2CCCCC2)c1C | 2.7% (inactive)
50 | O[C@@H]1C[C@H](c2ccccc2)N(Cc2cccs2)C[C@H]1n1cc(C2CC2)nn1 | 19.2% (inactive)
51 | COc1ccc2c(c1)OCC/C2=N\OC(=O)c1cc(Cl)ccc1OC | inactive
52 | O=C(CSc1ncnc2c1[nH]c1ccccc12)N1CCc2ccccc2C1 | 0% (inactive)
53 | COc1ccc(-c2c(C)c3ccc(O)c(CN4CCCC4)c3oc2=O)cc1OC | 2.3% (inactive)
54 | O=C(NCc1ccco1)Nc1c[nH]c2ccccc12 | 3% (inactive)

Row | Structure (SMILES) | inhibition
55 | O=C(CSc1ccccn1)c1ccc(Br)cc1 | -42.4% (inactive)
56 | O=C(Nc1ccccc1)N1CCN(Cc2ccccc2)CC1 | -7.6% (inactive)
57 | CC1C(=O)N(Cc2cn(Cc3ccco3)nn2)CCS(=O)(=O)N1Cc1ccc(-c2cccc(CO)c2)cc1 (stereo not given) | 30% (inactive)
58 | Cc1ccc(C(=O)NCCOc2cccc3cccnc23)cc1 | 9% (inactive) and -2% (inactive)
59 | CCOC(=O)c1sc(NC(=O)CN2C(=O)c3ccccc3C2=O)c(SC#N)c1C | 0.3% (inactive)
60 | COc1cc(OC)c(OC)cc1/C=C1N=C(/C=C/c2ccccc2)OC/1=O | -2% (inactive)
61 | COc1ccccc1CNC(=O)C1CCN(c2cncnc2N2CCN(C)CC2)CC1 | 5.19% (inactive)
62 | COCCn1ccc2c(OCC(=O)Nc3cccc([N+](=O)[O-])c3)cccc2c1=O | -19% (inactive)
63 | COc1ccc(OC)c(Nc2nc(CC(=O)Nc3nc4ccccc4s3)cs2)c1 | 54.7% (active)
64 | C(=C\c1ccccc1)/CN1CCN(CC2CCCCC2)CC1 | 3.7% (inactive)
65 | COc1ccc(N2CCN(CC(O)COc3ccc(C(C)=O)cc3)CC2)cc1 (stereo not given) | 3.7% (inactive)
66 | COc1ccc(OC)c(NC(=O)c2c(NCc3ccc(C)o3)sc3c2CCC3)c1 | 7.9% (inactive)
67 | Cc1nc2c(c(NCC3CCCO3)n1)CCC2 (stereo not given) | -7.6% (inactive)
68 | Cc1cc(Cl)ccc1OCC(=O)NCCc1nc2ccccc2[nH]1 | 19% (inactive)
69 | O=C1CCN(Cc2ccccc2)CCN1[C@H](CSc1ccccc1)c1ccccc1 | 98.8% (active)
70 | COCCN=C1Nc2ccccc2CNC12CCN(C(=O)c1cccc(C(F)(F)F)c1)C2 (stereo not given) | 18.7% (inactive)
71 | O=C1c2ccccc2C(=O)N1CN(C(=O)c1ccc([N+](=O)[O-])cc1)c1ccc(F)cc1 | 1% (inactive)
72 | O=C(CSc1nc2[nH]ncc2c(=O)n1-c1ccccc1)c1ccc(Cl)c(Cl)c1 | 48% (inactive)
73 | CC1CC(C)CN(S(=O)(=O)c2ccc(C(=O)Nc3nc(-c4ccccn4)cs3)cc2)C1 (stereo not given) | 17% (inactive)
74 | CCCCC[C@H](C)N1C[C@@H](COCc2ccccc2)Oc2cc(N3CCC[C@@H]3CO)ccc2S1(=O)=O | 3.5% (inactive)
75 | COCCCNC(=O)c1ccc2c(c1)ncn2-c1ccc(F)c(F)c1 | 9% (inactive)
76 | COc1ccc(NC(=O)c2ccc(OC)cc2)cc1 | -2% (inactive)
77 | Nc1ncnc(NCc2cccc(Cl)c2)c1[N+](=O)[O-] | 3% (inactive)
78 | CCOc1ccc(/C=C2\CS/C(=C\c3ccc(OCC)cc3)C2=O)cc1 | 28% (inactive)
79 | Cn1nc(-c2nnc(-c3ccccc3Cl)o2)c2c1CCN(C(=O)CCc1ccccc1)C2 | 76.5% (active)
80 | CCOc1ccc(Br)c(/C=C2\C(=O)Nc3ccc(Br)cc32)c1 | 31% (inactive)
81 | O=C(Nc1ccc(F)cc1F)N1CCc2nc[nH]c2C1 | -5.8% (inactive)

Row | Structure (SMILES) | inhibition
82 | CC(C)CCNC(=O)C1CC(=O)N(CCc2c[nH]c3ccc(Cl)cc23)C1 (stereo not given) | 25.8% (inactive)
83 | C=C(C)c1nc2ccc(Br)cc2c(=O)o1 | -3% (inactive)
84 | O=C(CSc1nnc(-c2ccco2)c(-c2ccco2)n1)Nc1ccc(Br)cc1 | 79% (active)
85 | Cc1cccc(CNC(=O)c2cc(C(C)C)n3nccc3n2)c1 | -134% (inactive)
86 | CN(C)c1ccc(Br)c([N+](=O)[O-])c1 | 14.9% (inactive)
87 | COc1cc(C(CCN2CCN(c3ccccc3)CC2)c2c(OC)cc(OC)c3ccc(=O)oc23)cc(OC)c1OC (stereo not given) | 89.6% (active)
88 | CC(SCc1ccccc1)C(=O)Nc1ccc(Cl)cc1 (stereo not given) | -33.9% (inactive)
89 | O=C(c1ccccc1)N1CCCC(c2ccnc(Nc3ccccc3)n2)C1 (stereo not given) | 43.6% (inactive)
90 | COCOCCn1cc(CN2CCS(=O)(=O)N(Cc3ccc(-c4cccc(N(C)C)c4)cc3)C(CC(C)C)C2=O)nn1 (stereo not given) | 65.8% (active)
91 | CN(CC(=O)N1N=C(c2cccs2)CC1c1ccccc1F)C(=O)C1CCCC1 (stereo not given) | 23% (inactive)
92 | C[C@H]1[C@H](NC(=O)c2cccc(N(C)C)c2)CC[C@@]23CCCN2C(=O)CCC[C@@H]13 | -15.6% (inactive)
93 | Cc1ccc(C)c(C(O)=C2C(=O)C(=O)N(CCCN3CCOCC3)C2c2ccncc2)c1 (stereo not given) | -2.8% (inactive)
94 | CCNc1cc(Nc2ccccc2)c2c3c(onc13)-c1ccccc1C2=O | 100% (active)
95 | Cc1ccc(C(=O)N2CCCC(COc3ccc(C(=O)N4CCOCC4)cc3)C2)cc1 (stereo not given) | 5.35% (inactive)
96 | CC(C)C1N=C2c3ccccc3N=C(SCC(=O)c3ccc(O)c(O)c3)N2C1=O (stereo not given) | 20% (inactive)
97 | Cc1ccc(C(=O)N2CCN(c3nc(CN4CCCCC4)cs3)CC2)cc1F | 2% (inactive)
98 | CCNc1nccc(N2CCC(CC(=O)NCc3cccc(Cl)c3)CC2)n1 | 7.56% (inactive)
99 | COc1cccc(N2CCN(C(=O)c3cccs3)C(C)C2=O)c1 (stereo not given) | -6.9% (inactive)
100 | CC(C)CNC(=O)C(=O)NCC(c1ccco1)S(=O)(=O)c1cccs1 (stereo not given) | -9.6% (inactive)
101 | CC(=O)NC(c1cccs1)c1cc(Cl)c2cccnc2c1O (stereo not given) | 70% (active) and 100% (active)
102 | O=C1CCCC2=C1C(c1cccc([N+](=O)[O-])c1)C1C(=O)c3ccccc3C1=N2 (stereo not given) | 10% (inactive)
103 | CCC(C(=O)NCC(C)(O)CCSC)c1ccccc1 (stereo not given) | -4.2% (inactive)
104 | Cc1ccc(NC(=O)N2CCC3(CC2)Nc2cc(F)ccc2-n2cccc23)c(Cl)c1 | 31.9% (inactive)
105 | CCC(=O)Nc1cccc(NC(=O)c2ccc(C(C)C)cc2)c1 | 0.3% (inactive)

Source: PubChem BioAssay AID1671202 (University of Kansas High Throughput Screening Laboratory, 2021)
